Assay results published in PubChem BioAssay.

Key:
[1] = test system: Botulinum neurotoxin type F light chain protease (Clostridium botulinum); test: Clostridium botulinum type F light chain protease inhibitors, microsphere substrate cleavage, validation (AID 588459); settings: multiplex microsphere protease substrate cleavage assay, flow cytometry; at 10 µM; hits give high values
[2] = target: Botulinum neurotoxin type A (Clostridium botulinum) (UniProt P0DPI0); test: BoNT/A light chain protease inhibitors, biochemical, multiplex microsphere flow cytometry, validation set (AID 588460); settings: at 10 µM, hits give high values
[3] = target: Lethal factor (Bacillus anthracis) (UniProt P15917); test: Bacillus anthracis lethal factor inhibition, microsphere flow cytometry protease assay, validation at 10 µM (AID 588461); settings: multiplex microsphere protease cleavage assay, hits give high values

Measured: inhibition

CCc1cc(=O)oc2cc3occ(-c4ccc(OC)c(F)c4)c3cc12
inactive: [1] 2.2% | [2] -0.9% | [3] -2.7%

COc1ccc(CCNc2ncnc3c2[nH]c2cc(OC)c(OC)cc23)cc1OC
inactive: [1] -0.5% | [2] -0.5% | [3] -0.7%

Cc1ccc(/C=N/NC(=O)C2(C)CC2(Br)Br)cc1 (stereo not drawn)
inactive: [1] 1.3% | [2] -0.4% | [3] -5.6%

CC(OC(=O)c1cc(=O)[nH]c2ccccc12)C(=O)c1ccccc1 (stereo not drawn)
inactive: [1] 2.3% | [2] -2.4% | [3] -6.9%

O=C(O)CCn1c(=S)n(CCC(=O)O)c2ccccc21
inactive: [1] 2.7% | [2] 0.3% | [3] 3.1%

CC(=O)C1=C(O)C(=O)N(CC(=O)O)C1c1ccccc1Cl (stereo not drawn)
inactive: [1] -1.5% | [2] -0.5% | [3] -3%

CNCCCC12CCC(c3ccccc31)c1ccccc12
inactive: [1] -2% | [2] -2.1% | [3] -5%

c1ccc(Cn2nnc3cnccc32)cc1
inactive: [1] 3.6% | [2] -0.8% | [3] 1.4%

COC(=O)c1cc(OC)c(OC)c(OC)c1[N+](=O)[O-]
inactive: [1] 1.9% | [2] 0.1% | [3] -0.2%

CC1(c2ccccc2)CC(C)(C)N2C(=O)C(=O)c3cccc1c32 (stereo not drawn)
inactive: [1] 0.5% | [2] 1.2% | [3] -0.4%

O=c1cc(-c2ccccc2)oc2cc(OCc3ccccc3)cc(O)c12
inactive: [1] -0.8% | [2] -0.6% | [3] -4.8%

CCC(=O)c1ccc(O)cc1
inactive: [1] 1.2% | [2] -0.4% | [3] -1.2%

Cc1nc(C2CC(=O)OC23CCCCC3)cs1 (stereo not drawn)
inactive: [1] 0.3% | [2] -0.7% | [3] -10.4%

COc1ccc2[nH]cc(C3N4CC5(C)CN3CC(C)(C4)C5=O)c2c1 (stereo not drawn)
inactive: [1] 3% | [2] -0.2% | [3] 4.1%

CC(=O)c1ccc(CCCCCCCCCC(=O)O)s1
inactive: [1] 1.9% | [2] 0.3% | [3] -1%

CC12CC(c3ccccc3O1)C(C(=O)N1CCOCC1)C(=O)N2 (stereo not drawn)
inactive: [1] 2.8% | [2] 0% | [3] -4.8%

Cc1ccc(S(=O)(=O)NC(C(=O)Oc2cc3oc(=O)cc(C)c3cc2Cl)C(C)C)cc1 (stereo not drawn)
inactive: [1] 0.5% | [2] 0.5% | [3] -3.2%

C=C(C)Cn1c(NCCOC)nc2c1c(=O)[nH]c(=O)n2C
inactive: [1] 0.2% | [2] -0.3% | [3] -5.2%

CCCc1cc(=O)[nH]c(=S)[nH]1
inactive: [1] -2.4% | [2] 1.4% | [3] 1.8%

c1ccc2c(c1)CCOC2CNCCCN1CCCCC1 (stereo not drawn)
inactive: [1] 0.6% | [2] 1.3% | [3] -8.4%

CC(NCCC(c1ccccc1)c1ccccc1)c1ccccc1 (stereo not drawn)
inactive: [1] -5.9% | [2] -1.1% | [3] 3.4%

NS(=O)(=O)c1cc2c(cc1Cl)NC(C(Cl)Cl)NS2(=O)=O (stereo not drawn)
inactive: [1] -0.3% | [2] 0.1% | [3] -3%

CNc1nc(N(C)C)nc(N(C)C)n1
inactive: [1] 1.3% | [2] 0.7% | [3] -1.7%

CCOc1ccc2oc(-c3ccccc3)c(C(=O)O)c2c1
inactive: [1] -1.1% | [2] -0.2% | [3] -3.1%

Cn1cc(/C=C/C(=O)c2ccccc2)c2ccccc21
inactive: [1] -4.2% | [2] -0.5% | [3] -5.4%

CCNC(=O)c1sc2cc(C)ccc2c1Cl
inactive: [1] 2.4% | [2] -1.2% | [3] -1.4%

CC1(C)CC(CC(=O)O)(c2ccc(Cl)cc2)CCO1 (stereo not drawn)
inactive: [1] 2.5% | [2] -1.9% | [3] -4.6%

CCOC(=O)C(=O)Nc1ccc(Oc2ccccc2)cc1
inactive: [1] 1.4% | [2] 0% | [3] 1.3%

Cc1ccccc1N1C(N)=NC(N)=NC1(C)C
inactive: [1] -1.5% | [2] -0.8% | [3] 6.8%

COc1ccc(O)c(C2=Nc3ccccc3N=C(c3ccccc3)C2)c1
inactive: [1] 0.8% | [2] 0.8% | [3] 4.2%

O=c1nc2cccc3c2=c(/c1=C(\O)c1ccccc1)c1ccccc1c3=O
inactive: [1] 3.2% | [2] 0.6% | [3] -0.8%
